Measurements reported in ChEMBL document CHEMBL4513216, “Probing the Open Global Health Chemical Diversity Library for Multistage-Active Starting Points for Next-Generation Antimalarials” (ACS Infect Dis, 2020).
Hit rate of the full screen: of about 69,000 compounds, about 8,600 (12%) showed an effect of 50% or more. Many of the other results were omitted from the sample, so strong results are more common in it than they were.

These molecules were tested on Plasmodium berghei (assay: Screen against P. berghei liver stage (PbLuc), transformed with Luciferase, at 10uM). Details: tested at 10 uM.
Type: functional, HepG2

Structure (SMILES)	INHIBITION [%]
CCN(CC(=O)NC)C(=O)c1sc(Cc2ccccc2)nc1C	-16
O=C(NCC(F)F)c1cc(-c2ccccc2)nc2ncnn12	60.2
CC(=O)N(Cc1ncc(C(C)C)o1)C1CCN(Cc2ccno2)C1 (centres undefined)	0.1995
CC(C)c1nc(C2CCCN(C(=O)c3ccc(N(C)C)nn3)C2)no1 (centres undefined)	30.3
CCN1CCC2(CCN(Cc3ccc(OC)cc3)CC2)C1=O	38.3
Cc1ccc(-c2ncc(CNc3cnccc3CO)s2)o1	11.1
Cc1ccc(CCC(=O)N2CCn3c(nnc3C(C)C)C2)cc1Cl	8.41
Cc1ccc(OCC(=O)N2C[C@@H]3CN(C)CCO[C@@H]3C2)cc1	37.9
Cc1ccc(CN(C)Cc2cnc(N3CCOCC3)s2)o1	35.8
Cc1oncc1C(=O)N1C[C@H](OCc2ccccn2)[C@H]2OCCC[C@H]21	15.4
Cc1cc(C)cc(C(=O)Nc2cccc(CN3CCCC3C(N)=O)c2)c1 (centres undefined)	56
COCCCN1Cc2cccc(NC(=O)c3ccccc3Cl)c2C1	50
O=C(Nc1nncs1)N1CCC(CCc2ccc(O)cc2)CC1	12.5
CSCC(=O)N1CCc2c(cnc(C)c2-c2noc(-c3cc[nH]n3)n2)C1	12.1
Cc1ccccc1C(=O)N1CC(C(=O)NCC2CC2)C2(CCOCC2)C1 (centres undefined)	-41.4
Cn1ccnc1NC[C@@H]1CCC[C@@H]2CN(Cc3nccs3)C[C@@H]21	29
Cc1nc(C)n(C2CCCN(C(=O)c3csc(C)n3)C2)n1 (centres undefined)	14.4
Cc1nnc(SCCC(=O)N(C)Cc2c(F)cccc2Cl)[nH]1	-1.25
CCc1c(C(=O)N2CCNC(=O)C2)cnn1C(C)(C)C	3.73
CCc1noc(C2CCCCN2C(=O)c2cccnc2)n1 (centres undefined)	-8.9
CSCC(CCO)NC(=O)c1cccc(F)c1Cl (centres undefined)	65.9
NC1CC(C(F)(F)F)=NC=C1c1ccccc1 (centres undefined)	4.08
CS(=O)(=O)N1CCC(CNc2cc(Cl)ccc2C#N)CC1	-13.9
Cc1c(F)cccc1S(=O)(=O)Nc1noc(C(C)C)n1	10.2
c1csc(-c2noc(CNCCn3cccn3)n2)c1	18.2

Structure (SMILES)	INHIBITION [%]
COCCCNC(=O)Nc1ccc(-n2cncn2)c(C(F)(F)F)c1	-37.55
CNC(=O)c1ccc(C(=O)N2CCCCC2Cn2cc(C)cn2)cn1 (centres undefined)	24.6
Cc1cc(C(=O)N2CCCC2)ccc1NCC(=O)N1CCOCC1	7.67
CCOc1ccc(CN(CC)C(=O)c2ccc(C)[nH]c2=O)cc1OC	20.85
O=C(CCc1nc(C2CC2)no1)c1ccc(F)c(F)c1	-2.43
CC1CCN(S(=O)(=O)N2CCCN(CC3CCCO3)CC2)CC1 (centres undefined)	38
CN(C(=O)Cc1ccccc1Cl)C1CCN(c2ccccn2)CC1	60.5
COc1ncccc1CN1C[C@@H]2COC[C@]2(CNC(=O)c2ccno2)C1	29
COc1ncccc1NC(=O)N(Cc1ccco1)C1CC1	-18
CC(C)S(=O)(=O)N1CCC(Cc2cccc(C(=O)O)c2)C1 (centres undefined)	1.37
CN(Cc1cccc2ncccc12)C(=O)CCn1ccc(=O)[nH]c1=O	30.9
COCc1csc(NC(=O)N2CCC(Cc3cnn(C)c3)C2)n1 (centres undefined)	-27.8
Cc1cccc(Cn2c3c(ccc2=O)CCN(Cc2ccoc2)CC3)n1	8.47
Cc1nc(Nc2cnccn2)cc(C2CCN(CCO)C2)n1 (centres undefined)	23.2
COc1ccc(-c2csc(N)c2C#N)cc1OC	1.58
O=C(Nc1ccccc1CCO)c1cccc(CN2CC[C@H](O)C2)c1	23.9
CS(=O)(=O)NCC1CCCCN1C(=O)c1ccsc1 (centres undefined)	59.5
OC(CNCc1nnc2ccccn12)c1ccc2c(c1)OCO2 (centres undefined)	-10.8
FC(F)(F)CCc1ccnc(N2CCN(CCc3ccncc3)CC2)n1	66.1
c1cc2nccc(CC3CCCN(Cc4c[nH]cn4)CC3)c2cn1 (centres undefined)	75.3
O=C(O)c1cccnc1CN(Cc1ccsc1)C1CC1	87.5
Nc1nc(N)c2c(n1)OC1(CCN(C(=O)CC3CCNCC3)CC1)C2	-13.13
Cn1cc(C[C@H]2[C@@H](O)CCN2C(=O)c2ccc[nH]2)cn1	4.27
O=C(NCCc1nnc2n1CCC2)NCC1(c2ccc(F)cc2)CC1	9.63
CCCS(=O)(=O)N1CCO[C@H]2[C@H](OCc3ccccn3)CC[C@@H]21	33.5

Structure (SMILES)	INHIBITION [%]
CC(C(=O)N1CCN(c2ccc(F)cc2)CC1)n1cc(Br)cn1 (centres undefined)	6.83
CN(C)c1cccc(C(=O)N2CCCSCC2CN2CCCC2)c1 (centres undefined)	11
CC(C)n1ncc2c1NC(=O)CC21C(=O)Nc2cc(Cl)cc(Cl)c21 (centres undefined)	89.6
CCn1cnnc1C1CCN(C(=O)c2ccc(Cl)cc2OC)CC1	25.1
Cn1cc(Br)cc(NC(=O)Cc2cccs2)c1=O	53.3
CN(C)C(=O)Cn1cnc2c(Br)cccc2c1=O	-14.1
CC(Cn1cccn1)NCc1nc(-c2ccccc2Cl)no1 (centres undefined)	25.1
CCc1ccc(S(=O)(=O)Nc2cnccc2C)s1	29.85
CN(C)S(=O)(=O)N1C[C@@H]2C[C@H](C(=O)Nc3ccccc3)[C@H](C1)O2	-22.5
Cc1cccc(=O)n1CCC(=O)N1CC[C@@](O)(C2CCC2)[C@H](C)C1	47.6
Cc1cc2c(cc1NC(=O)NCC(C)C)OCO2	28.5
Cc1ncc(CNCC(=O)NCC(F)(F)F)n1-c1ccccc1	41.5
O=C(c1ccco1)N1CCO[C@@H]2CN(CC3CC3)CC[C@@H]2C1	85.8
CC(C)(CNC(=O)C1CCCN(C(N)=O)C1)c1cccc(Cl)c1 (centres undefined)	21.5
CCO[C@@H]1CCN(c2ccc(C)nn2)[C@@H]1Cc1cnn(C)c1	24.8
COc1ccc(CNCCc2cc(F)cc3c2OCOC3)c(OC)c1	30
CN(C)CCOCc1cncc2c1CCN(C1CCOC1)C2 (centres undefined)	-2.27
O=C(c1ccc2[nH]ccc2c1)N1CCCSCC1CN1CCCC1 (centres undefined)	59.8
Cc1ccc(CN2CCC3(CC2)C(=O)N(CC(C)C)CCN3C)o1	39.5
CNc1nc(CNC(=O)Nc2cccc(-c3ncc(C)o3)c2)cs1	20.1
Cc1cc(F)cc(S(=O)(=O)Nc2noc(C)n2)c1	31.5
O=C(NC[C@H]1OC[C@@H](NC2CCC(F)(F)CC2)[C@@H]1O)c1ccccc1	59.3
CCOc1c(F)cccc1C(=O)N(C)CCc1ccccn1	24.7
CN(Cc1cnn(-c2ccccc2)n1)CC1CCCN1c1cccnn1 (centres undefined)	58.3
